We go through nine compounds from PubChem BioAssay (NCI).

Compounds without any hit were thinned out: in the full panel of roughly 79,000, 15% have a hit. Values without a mark were called inactive. Active and inactive are the calls of the source. No stated cut-off is given here; in the data, active means growth inhibition above about 70%; inactive means the rest.

Experiment [1] can be described thus: NCI Yeast Anticancer Drug Screen. Data for the rad50 strain (AID 155).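 Further: 0% = growth of vehicle-only cultures of the same strain.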 The note with it: S. cerevisiae rad50 strain growth inhibition, stronger effect = higher value. Summed up:
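Growth of the mutant yeast was measured after compound exposure and referenced to vehicle-treated cultures.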

Experiment [2] in a line: NCI Yeast Anticancer Drug Screen. Data for the mec2-1 strain (AID 157). The note with it: S. cerevisiae mec2-1 strain, stronger effect = higher value. The method, boiled down:
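Growth inhibition is read against vehicle-treated controls after compound exposure of the mec2-1 yeast strain, which is defective in DNA damage repair or cell cycle control.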

Experiment [3] can be described thus: NCI Yeast Anticancer Drug Screen. Data for the sgs1 mgt1 strain (AID 161).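 Further: 0% = growth of cultures given vehicle only.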 The note with it: S. cerevisiae sgs1 mgt1 strain, stronger effect = higher value. Summed up: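 Growth of a repair-deficient yeast mutant was monitored after compound treatment and expressed as inhibition relative to vehicle-treated cultures.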
The nature of experiment [4]: NCI Yeast Anticancer Drug Screen. Data for the cln2 rad14 strain (AID 165).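 Further: 0% = growth equal to vehicle treated cultures.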 The note with it: S. cerevisiae cln2 rad14 strain, stronger effect = higher value. Summed up: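 Growth inhibition, relative to vehicle-treated controls, is the read-out. The test organism is a yeast strain with defined genetic alterations, cln2 rad14.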
Experiment [5] can be described thus: NCI Yeast Anticancer Drug Screen. Data for the bub3 strain (AID 167). The note with it: S. cerevisiae bub3 mutant strain, stronger effect = higher value. The method, boiled down: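 Whole-cell yeast assay. The mutant strain was incubated with compounds, and growth inhibition was determined by comparison with vehicle-treated cells.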
A short description of experiment [6]: NCI Yeast Anticancer Drug Screen. Data for the mlh1 rad18 strain (AID 175). The note with it: S. cerevisiae mlh1 rad18 strain growth inhibition, stronger effect = higher value. The method, boiled down:
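Cells of a genetically altered yeast strain, deficient in DNA damage repair, were treated with compound. Their growth was then compared with that of vehicle-treated cultures to give inhibition.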

Where [7] appears, read: at 5.0 µM (retest, dose inferred, filed as 0.5).
Where [8] appears, read: at 50.0 µM (retest, dose inferred, filed as 5.0).

With `c1ccc(N/N=C(/CC/C(=N\Nc2ccccc2)c2ccccc2)c2ccccc2)cc1`, the growth inhibition is 6% in experiment [1] (setting [7]); 77% (active) in experiment [1] (setting [8]); 95.5% (active) in experiment [1] (at 50.0 µM); 4% in experiment [2] (setting [7]); 90% (active) in experiment [2] (setting [8]); 97% (active) in experiment [2] (at 50.0 µM). Besides, the growth inhibition in experiment [3] (setting [7]) was -13%; in experiment [3] (setting [8]) it was 82% (active); in experiment [3] (at 50.0 µM), 97.2% (active); in experiment [4] (setting [7]), -13%; in experiment [4] (setting [8]) it was 81% (active); in experiment [4] (at 50.0 µM), 47.8%. The growth inhibition in experiment [5] (setting [7]) was -5%; in experiment [5] (setting [8]), 89% (active); in experiment [5] (at 50.0 µM), 95.9% (active); in experiment [6] (setting [7]) it was 18%; in experiment [6] (setting [8]), 92% (active); in experiment [6] (at 50.0 µM) it was 97.5% (active).

As for `c1ccc(N=C2c3ccsc3C(=Nc3ccccc3)c3ccsc32)cc1`, the growth inhibition in experiment [1] (setting [7]) was 25%; in experiment [1] (setting [8]), 98% (active); in experiment [1] (at 50.0 µM) it was 80% (active); in experiment [2] (setting [7]), 22%; in experiment [2] (setting [8]), 98% (active); in experiment [2] (at 50.0 µM), 75.5% (active). The growth inhibition in experiment [3] (setting [7]) is 21%; in experiment [3] (setting [8]), 93% (active); in experiment [3] (at 50.0 µM), 81.7% (active); in experiment [4] (setting [7]) it was 5%; in experiment [4] (setting [8]), 53%; in experiment [4] (at 50.0 µM), 84.5% (active). For the same compound, the growth inhibition was 51% in experiment [5] (setting [7]); 97% (active) in experiment [5] (setting [8]); 81.6% (active) in experiment [5] (at 50.0 µM); 29% in experiment [6] (setting [7]); 97% (active) in experiment [6] (setting [8]); 85.6% (active) in experiment [6] (at 50.0 µM).

With `COC(CCC[N+](C)(C)C)CC[N+](C)(C)C` (configuration not stated), the growth inhibition in experiment [1] (setting [7]) was 11%; in experiment [1] (setting [8]), 81% (active); in experiment [1] (at 50.0 µM) it was 95.9% (active); in experiment [2] (setting [7]), -9%; in experiment [2] (setting [8]), 83% (active); in experiment [2] (at 50.0 µM), 97.6% (active). For the same compound, the growth inhibition in experiment [3] (setting [7]) was -7%; in experiment [3] (setting [8]), 78% (active); in experiment [3] (at 50.0 µM), 97.8% (active); in experiment [4] (setting [7]), 1%; in experiment [4] (setting [8]), 70% (active); in experiment [4] (at 50.0 µM) it was 95.9% (active). Also, the growth inhibition in experiment [5] (setting [7]) was -9%; in experiment [5] (setting [8]) it was 70% (active); in experiment [5] (at 50.0 µM) it was 97.1% (active); in experiment [6] (setting [7]) it was 8%; in experiment [6] (setting [8]), 81% (active); in experiment [6] (at 50.0 µM) it was 96.5% (active).

Regarding `CCOC(=O)CNC(=O)Sc1ccc(C(C)(C)C)cc1C`, the growth inhibition is 17% in experiment [1] (setting [7]); 32% in experiment [1] (setting [8]); 0.05% in experiment [1] (at 50.0 µM); 22% in experiment [2] (setting [7]); 74% (active) in experiment [2] (setting [8]); 19.8% in experiment [2] (at 50.0 µM). In addition, the growth inhibition was 17% in experiment [3] (setting [7]); 60% in experiment [3] (setting [8]); 82% (active) in experiment [3] (at 50.0 µM); 19% in experiment [4] (setting [7]); 84% (active) in experiment [4] (setting [8]); 75.7% (active) in experiment [4] (at 50.0 µM). Besides, the growth inhibition is 14% in experiment [5] (setting [7]); 92% (active) in experiment [5] (setting [8]); 69.7% in experiment [5] (at 50.0 µM); 29% in experiment [6] (setting [7]); 50% in experiment [6] (setting [8]); 26.7% in experiment [6] (at 50.0 µM).

Turning to `Cc1ccc(NC(=O)CSC(N)=O)cc1`, the growth inhibition in experiment [1] (setting [7]) is 4%; in experiment [1] (setting [8]), 92% (active); in experiment [1] (at 50.0 µM) it was 97.5% (active); in experiment [2] (setting [7]) it was 4%; in experiment [2] (setting [8]), 96% (active); in experiment [2] (at 50.0 µM) it was 98.5% (active). Also, the growth inhibition in experiment [3] (setting [7]) was 3%; in experiment [3] (setting [8]), 94% (active); in experiment [3] (at 50.0 µM), 99.1% (active); in experiment [4] (setting [7]) it was 2%; in experiment [4] (setting [8]), 94% (active); in experiment [4] (at 50.0 µM), 97.5% (active). The growth inhibition in experiment [5] (setting [7]) was 4%; in experiment [5] (setting [8]) it was 96% (active); in experiment [5] (at 50.0 µM), 97.8% (active); in experiment [6] (setting [7]), 2%; in experiment [6] (setting [8]), 94% (active); in experiment [6] (at 50.0 µM), 97.7% (active).

Consider `c1ccc(/C(=N\Nc2nc3ccccc3s2)c2ccccn2)cc1`, for which the growth inhibition was 0% in experiment [1] (setting [7]); 88% (active) in experiment [1] (setting [8]); 71.7% (active) in experiment [1] (at 50.0 µM); 9% in experiment [2] (setting [7]); 79% (active) in experiment [2] (setting [8]); 73.5% (active) in experiment [2] (at 50.0 µM). For the same compound, the growth inhibition in experiment [3] (setting [7]) was -6%; in experiment [3] (setting [8]), 90% (active); in experiment [3] (at 50.0 µM) it was 75.4% (active); in experiment [4] (setting [7]) it was -17%; in experiment [4] (setting [8]), 75% (active); in experiment [4] (at 50.0 µM) it was 79.7% (active). Further, the growth inhibition is -6% in experiment [5] (setting [7]); 87% (active) in experiment [5] (setting [8]); 78.7% (active) in experiment [5] (at 50.0 µM); 11% in experiment [6] (setting [7]); 89% (active) in experiment [6] (setting [8]); 81.3% (active) in experiment [6] (at 50.0 µM).

As to `COCC1C(=O)c2cc3c(cc2C12C=CC1(C=C2)OCCO1)OCO3` (configuration not stated), the growth inhibition in experiment [1] (setting [7]) was 36%; in experiment [1] (setting [8]), 7%; in experiment [1] (at 50.0 µM), 86% (active); in experiment [2] (setting [7]) it was 15%; in experiment [2] (setting [8]) it was -7%; in experiment [2] (at 50.0 µM), 91.8% (active). Moreover, the growth inhibition in experiment [3] (setting [7]) is 35%; in experiment [3] (setting [8]), -2%; in experiment [3] (at 50.0 µM) it was 92.8% (active); in experiment [4] (setting [7]), 9%; in experiment [4] (setting [8]) it was 20%; in experiment [4] (at 50.0 µM), 90.2% (active). In addition, the growth inhibition in experiment [5] (setting [7]) was 40%; in experiment [5] (setting [8]), -7%; in experiment [5] (at 50.0 µM), 91.1% (active); in experiment [6] (setting [7]), 50%; in experiment [6] (setting [8]), -14%; in experiment [6] (at 50.0 µM), 88.2% (active).

`Oc1ccc(CNCc2ccccc2)c2cccnc12`: the growth inhibition is 20% in experiment [1] (setting [7]); 98% (active) in experiment [1] (setting [8]); 98.4% (active) in experiment [1] (at 50.0 µM); 4% in experiment [2] (setting [7]); 97% (active) in experiment [2] (setting [8]); 97% (active) in experiment [2] (at 50.0 µM). Moreover, the growth inhibition was 0% in experiment [3] (setting [7]); 98% (active) in experiment [3] (setting [8]); 96.2% (active) in experiment [3] (at 50.0 µM); -26% in experiment [4] (setting [7]); 96% (active) in experiment [4] (setting [8]); 94.6% (active) in experiment [4] (at 50.0 µM). In addition, the growth inhibition in experiment [5] (setting [7]) was -5%; in experiment [5] (setting [8]) it was 99% (active); in experiment [5] (at 50.0 µM), 98.1% (active); in experiment [6] (setting [7]), 4%; in experiment [6] (setting [8]), 99% (active); in experiment [6] (at 50.0 µM), 98.2% (active).

Take `Cn1cc(NC(=O)c2cc(NC(=O)CCCCCCCCCCC(=O)Nc3cc(C(=O)Nc4cc(C(=O)NCCC(=N)N)n(C)c4)n(C)c3)cn2C)cc1C(=O)NCCC(=N)N`: the growth inhibition in experiment [1] (setting [7]) is 92% (active); in experiment [1] (setting [8]) it was 98% (active); in experiment [1] (at 50.0 µM), 89.5% (active); in experiment [2] (setting [7]), 95% (active); in experiment [2] (setting [8]), 98% (active); in experiment [2] (at 50.0 µM), 92% (active). Moreover, the growth inhibition in experiment [3] (setting [7]) was 95% (active); in experiment [3] (setting [8]), 99% (active); in experiment [3] (at 50.0 µM), 92% (active); in experiment [4] (setting [7]) it was 72% (active); in experiment [4] (setting [8]), 97% (active); in experiment [4] (at 50.0 µM), 91.4% (active). The growth inhibition in experiment [5] (setting [7]) was 96% (active); in experiment [5] (setting [8]) it was 98% (active); in experiment [5] (at 50.0 µM) it was 91% (active); in experiment [6] (setting [7]) it was 92% (active); in experiment [6] (setting [8]), 97% (active); in experiment [6] (at 50.0 µM), 90.2% (active).
